This is an account of results in PubChem BioAssay (NCATS).

Unmarked numbers belong to inactive results. Records with an inconclusive call do not appear. The source made the active and inactive calls. Unless noted, the call rests on the fitted dose curve; in most records, active means well fitted curve in either direction with a large enough effect (not every such curve was filed as active); inconclusive means small, poorly fitted or top-dose-only effect, or another doubt; inactive means flat fitted curve, though single readings scatter.

The target in experiment [1] is Lysosomal acid glucosylceramidase (Homo sapiens) (UniProt P04062). Briefly: Glucocerebrosidase-p2 (AID 348; in the data active means potency below about 10 µM; further: potency means the concentration at half of the fitted maximal effect). Particulars: purified GBA, blue fluorogenic substrate, 40 min. Summed up:
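Normal human glucocerebrosidase (0.2 nM) with blue fluorogenic substrate (80 uM final) in citrate/phosphate pH 5.9 with 10mM sodium taurocholate, 0.01% tween-20; 40 min RT, NaOH/glycine stop; fluorescence Ex 365/Em 440; AC50 from a titration from 0.6 nM upwards.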

Experiment [2] in a line: AP1 Signaling Pathway (AID 357).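 Further: ME-180 reporter cells stimulated with EGF at its EC50 level; on the % scale 0 is the no-effect control and ±100 the full control effect.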 Particulars: ME-180 AP-1-bla reporter, EGF-induced, beta-lactamase ratio, 5 h; at 7.69 µM (top of the series) unless noted. An outline of the steps: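 First, ME-180 AP-1-bla cells were cultured overnight at 37 °C in low-serum Opti-MEM. Next, titrated compounds with EC50 EGF were incubated 5 hours. Finally, CCF4 was added for 2.5 hours and the 460/530 nm ratio recorded.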

Experiment [3] addresses Cytochrome P450 1A2 (Homo sapiens) (UniProt P05177). Briefly: p450-cyp1a2 (AID 410; calls by dose curve; further: potency means the concentration at half of the fitted maximal effect;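 on activity change, negative = inhibition: -100% = full effect of reference inhibitor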). Conditions: recombinant CYP1A2, luciferin-ME demethylation, luminescence; series mostly up to 11.4 µM. Summed up:
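20nM CYP1A2, 100uM Luciferin-ME (=Km), 100mM KPO4; cpd 10 min RT; +NADPH regen, 60 min RT; stop/detect 20 min; luminescence. Normalized to furafylline 57 uM = full inhibition.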

A short description of experiment [4]: NFAT Signaling Pathway (AID 444).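 Further: carbachol stimulus at about its EC50 of 1 µM final; on the % scale 0 is the no-effect control and ±100 the full control effect.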 Conditions: Jurkat NFAT-bla M1, carbachol, beta-lactamase ratio, 5 h; at 7.69 µM (top of the series) unless noted. Summed up: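 Jurkat cells carrying an NFAT-driven β-lactamase reporter and co-transfected muscarinic M1 receptor were treated with compound plus carbachol (1 uM final, an EC50 level) for 5 h at 37 °C. CCF4 loading followed for 1 h at RT; 460/530 nm ratio gave %activity.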

Experiment [5] in a line: Stat Signaling Pathway (AID 446).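 Further: ME-180 cervical cancer cells given 40 pM IL-6 alongside compound; SIE-controlled beta-lactamase reporter measured as 460/530 nm FRET emission ratio; on the % scale 0 is the no-effect control and ±100 the full control effect.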 Particulars: ME-180 (cervical carcinoma) SIE beta-lactamase reporter, IL-6 stimulated, 5 h; at 7.69 µM (top of the series) unless noted. An outline of the steps: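 Emission at 460 and 530 nm (excitation 405 nm) reports SIE-controlled beta-lactamase in ME-180 cells. Cells received compound with 40 pM IL-6 for 5 hrs at 37 C; data scaled between 300 pM IL-6 and 125 nM JAK-inhibitor controls.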

Experiment [6] addresses Glucocorticoid receptor (Homo sapiens) (UniProt P04150). Briefly: GR-GFP Redistribution (AID 450;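 active means compounds whose dose series gives a full or clear partial fitted curve of increased nuclear translocation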; further: potency means the concentration at half of the fitted maximal effect). Particulars: U2OS GR-GFP nuclear translocation, laser cytometry, 2 h.
For experiment [7] the target is unchanged. Briefly: GR-EFC Redistribution (AID 451; calls by dose curve; further: potency means the concentration at half of the fitted maximal effect). Particulars: CHO-K1 GR-EFC translocation, beta-gal luminescence, 2 h. An outline of the steps: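 CHO-K1 cells stably expressing nuclear-localized β-gal enzyme acceptor and GR fused C-terminally to the enzyme donor fragment; ligand-driven nuclear translocation restores β-gal by complementation. Compounds titrated up to 46 uM final, 2 h at 37 °C; luminescence read.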

For experiment [8], the target named is Mitogen-activated protein kinase 10 (Mus musculus) (UniProt Q61831). Briefly: JNK3 AlphaScreen Assay (AID 530).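 Further: kinase came from lysate of stimulated human HepG2 cells; signal reports phosphorylation of biotinylated GST-cJun 1-79 at Ser73 with 10 µM ATP; on the % scale 0 is the no-effect control and ±100 the full control effect.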 Particulars: JNK3 lysate, c-Jun phosphorylation; series mostly up to 11.4 µM. Summed up:
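Biotinylated GST-cJun(1-79) served as substrate for JNK3 in HepG2 lysates stimulated with IL-1beta and TNF-alpha. ATP was 10 uM final, pH 7.6. Ser73 phosphorylation was quantified by AlphaScreen (680 nm excitation).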

The target in experiment [9] is 3',5'-cyclic-AMP phosphodiesterase 4B (Homo sapiens) (UniProt Q07343). Briefly: qHTS Assay for Inhibitors of PDE-IV (AID 607; active means well fitted activation curve with a large enough effect in the main read-out, with a control signal flat, not every such curve was filed as active; further: % of control where 0% means no effect). Conditions: HEK293 ACTOne CNG channel cells, membrane potential fluorescence; series mostly up to 22.9 µM. Summed up: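 The readout is membrane depolarisation from a cAMP-sensing CNG channel, detected with a potential dye at ex 535/em 590. Cells were HEK293-derived (endogenous PDE-IV) at 1000 cells/well, titrated up to 22.9 uM final.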
Sequence of 3',5'-cyclic-AMP phosphodiesterase 4B (Homo sapiens) (Q07343 whole entry, looked up): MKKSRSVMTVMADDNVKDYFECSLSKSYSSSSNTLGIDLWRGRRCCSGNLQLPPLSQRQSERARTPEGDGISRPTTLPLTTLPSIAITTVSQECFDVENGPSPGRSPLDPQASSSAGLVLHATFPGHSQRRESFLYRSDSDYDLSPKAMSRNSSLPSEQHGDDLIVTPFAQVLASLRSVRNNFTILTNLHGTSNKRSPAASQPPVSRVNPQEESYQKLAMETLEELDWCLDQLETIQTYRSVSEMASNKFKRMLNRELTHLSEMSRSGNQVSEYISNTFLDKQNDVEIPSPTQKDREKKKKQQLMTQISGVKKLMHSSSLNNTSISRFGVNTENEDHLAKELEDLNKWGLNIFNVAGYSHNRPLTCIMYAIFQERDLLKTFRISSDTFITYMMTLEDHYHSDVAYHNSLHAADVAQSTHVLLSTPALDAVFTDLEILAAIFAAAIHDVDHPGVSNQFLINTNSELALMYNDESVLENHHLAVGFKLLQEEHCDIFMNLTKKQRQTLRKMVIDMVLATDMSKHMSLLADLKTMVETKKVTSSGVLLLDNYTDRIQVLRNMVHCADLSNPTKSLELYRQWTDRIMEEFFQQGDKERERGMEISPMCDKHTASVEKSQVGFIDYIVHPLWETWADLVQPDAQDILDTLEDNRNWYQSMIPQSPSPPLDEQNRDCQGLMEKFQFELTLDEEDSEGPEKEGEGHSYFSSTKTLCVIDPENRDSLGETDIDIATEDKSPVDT
A general note: Quantitative high-throughput screening tests each substance at several concentrations.

For experiment [10], the target named is Cytochrome P450 3A4 (Homo sapiens) (UniProt P08684). Briefly: qHTS Assay for Inhibitors and Substrates of Cytochrome P450 3A4 (AID 884; active means well fitted curve in the direction sought with a large enough effect; an effect the other way counts as inactive or inconclusive; further: potency means the concentration at half of the fitted maximal effect; nearly all actives have a fitted effect of over 50% in size). Particulars: recombinant CYP3A4, Luciferin-PPXE luminescence; series mostly up to 57.1 µM. An outline of the steps:
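Luminescent readout of luciferin produced by CYP3A4 (20 nM) dealkylation of Luciferin-PPXE, 25 uM (its KM). NADPH-driven reaction ran 60 min at RT after 10 min compound preincubation; data scaled to 57 uM ketoconazole as 100% inhibition.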

Experiment [11] has the same target. Briefly: qHTS Assay for Activators of Cytochrome P450 3A4 (AID 885; active means well fitted curve in the direction sought with a large enough effect; an effect the other way counts as inactive or inconclusive; further: nearly all actives have a fitted effect of over 65% in size). Particulars: recombinant CYP3A4, Luciferin-PPXE luminescence, 60 min; series mostly up to 11.4 µM. An outline of the steps:
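Activators are scored by enhanced luminescence from CYP3A4 conversion of luciferin-PPXE (25uM, equal to KM) to luciferin, after 60 min at RT with an NADPH-regenerating system.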

Sequence of Cytochrome P450 3A4 (Homo sapiens) (P08684 whole entry, looked up): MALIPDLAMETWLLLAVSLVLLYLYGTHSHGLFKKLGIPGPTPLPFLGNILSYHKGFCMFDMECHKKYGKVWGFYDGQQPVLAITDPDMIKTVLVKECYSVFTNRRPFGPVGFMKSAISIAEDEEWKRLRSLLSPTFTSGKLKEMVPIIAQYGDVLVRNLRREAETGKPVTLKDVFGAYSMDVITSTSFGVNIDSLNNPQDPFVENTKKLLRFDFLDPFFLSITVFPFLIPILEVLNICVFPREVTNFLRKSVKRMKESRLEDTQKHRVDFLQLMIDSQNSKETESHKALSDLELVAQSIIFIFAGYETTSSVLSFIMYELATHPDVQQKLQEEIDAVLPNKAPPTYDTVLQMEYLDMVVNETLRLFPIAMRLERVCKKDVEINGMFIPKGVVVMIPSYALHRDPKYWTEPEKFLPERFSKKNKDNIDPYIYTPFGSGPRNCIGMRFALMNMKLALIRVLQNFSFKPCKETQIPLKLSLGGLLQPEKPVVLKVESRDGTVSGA
Sequence of Glucocorticoid receptor (Homo sapiens) (P04150 whole entry, looked up, the tested form may be a part): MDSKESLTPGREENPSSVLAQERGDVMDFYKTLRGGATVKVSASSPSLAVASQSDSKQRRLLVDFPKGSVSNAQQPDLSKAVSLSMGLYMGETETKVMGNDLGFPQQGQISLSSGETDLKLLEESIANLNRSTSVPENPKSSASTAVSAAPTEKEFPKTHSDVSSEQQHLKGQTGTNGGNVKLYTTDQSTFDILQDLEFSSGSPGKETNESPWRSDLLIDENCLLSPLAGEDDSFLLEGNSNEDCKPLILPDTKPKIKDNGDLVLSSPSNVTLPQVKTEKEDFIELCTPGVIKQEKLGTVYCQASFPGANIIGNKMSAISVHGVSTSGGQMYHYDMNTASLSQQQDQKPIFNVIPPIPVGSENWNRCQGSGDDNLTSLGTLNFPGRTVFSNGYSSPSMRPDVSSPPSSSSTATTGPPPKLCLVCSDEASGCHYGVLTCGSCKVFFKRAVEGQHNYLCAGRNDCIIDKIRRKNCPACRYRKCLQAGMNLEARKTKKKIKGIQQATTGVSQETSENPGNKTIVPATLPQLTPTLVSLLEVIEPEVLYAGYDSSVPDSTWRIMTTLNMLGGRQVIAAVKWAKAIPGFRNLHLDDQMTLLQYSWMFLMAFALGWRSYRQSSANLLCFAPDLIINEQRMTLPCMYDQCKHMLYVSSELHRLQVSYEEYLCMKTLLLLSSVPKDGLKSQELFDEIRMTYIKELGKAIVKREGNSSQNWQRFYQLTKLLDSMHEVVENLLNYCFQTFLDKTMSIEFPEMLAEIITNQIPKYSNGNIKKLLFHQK
Sequence of Lysosomal acid glucosylceramidase (Homo sapiens) (P04062 whole entry, looked up): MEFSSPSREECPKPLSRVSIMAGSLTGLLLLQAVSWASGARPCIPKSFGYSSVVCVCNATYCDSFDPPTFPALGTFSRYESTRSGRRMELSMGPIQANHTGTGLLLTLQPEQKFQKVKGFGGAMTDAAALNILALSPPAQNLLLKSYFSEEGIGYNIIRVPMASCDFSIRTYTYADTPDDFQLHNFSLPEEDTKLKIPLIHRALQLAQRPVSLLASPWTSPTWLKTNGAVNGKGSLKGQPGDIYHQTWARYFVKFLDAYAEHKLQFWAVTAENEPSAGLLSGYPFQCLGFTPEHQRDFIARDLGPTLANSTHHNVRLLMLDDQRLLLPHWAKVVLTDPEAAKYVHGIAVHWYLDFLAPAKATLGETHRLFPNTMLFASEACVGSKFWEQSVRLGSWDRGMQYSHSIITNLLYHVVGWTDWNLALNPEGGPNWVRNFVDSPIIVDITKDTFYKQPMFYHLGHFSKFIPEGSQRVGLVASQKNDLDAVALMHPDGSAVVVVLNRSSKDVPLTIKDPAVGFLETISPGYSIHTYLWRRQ
Sequence of Cytochrome P450 1A2 (Homo sapiens) (P05177 whole entry, looked up): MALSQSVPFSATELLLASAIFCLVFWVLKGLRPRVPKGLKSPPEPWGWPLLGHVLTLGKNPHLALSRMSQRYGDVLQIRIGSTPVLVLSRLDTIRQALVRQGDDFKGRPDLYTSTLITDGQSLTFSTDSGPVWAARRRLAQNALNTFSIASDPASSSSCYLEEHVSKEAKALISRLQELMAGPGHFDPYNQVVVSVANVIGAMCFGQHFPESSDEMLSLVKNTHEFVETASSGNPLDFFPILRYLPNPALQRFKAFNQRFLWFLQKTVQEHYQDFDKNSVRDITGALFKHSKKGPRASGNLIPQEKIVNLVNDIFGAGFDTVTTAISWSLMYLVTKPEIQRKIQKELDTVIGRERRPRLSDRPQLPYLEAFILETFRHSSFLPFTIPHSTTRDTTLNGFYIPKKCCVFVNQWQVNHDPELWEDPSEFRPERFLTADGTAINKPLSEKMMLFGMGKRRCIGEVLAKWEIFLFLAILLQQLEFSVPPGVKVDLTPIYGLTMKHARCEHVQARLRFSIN

Consider `CC(C)(C)C(=O)[C@H]([C@@H](c1ccccc1)N1CCOCC1)N1CCOCC1`, for which the Potency in experiment [1] was over 11.4 µM; in experiment [6], over 46 µM; in experiment [7], over 9.22 µM; in [10], 2.51 µM (active). The results for the activity change, negative = inhibition in experiment [2] and in experiment [4] were 0.675% and 16.7%, respectively. Also, the Potency result in experiment [3], in experiment [8], in [9] and in [11] was “inactive” throughout. Also, in experiment [5], the activity, negative = inhibition was 2.4%.
Turning to `COc1ccc(C[C@@H]2C(=O)N[C@H](C)C(=O)N(C)[C@@H]3Cc4ccc(cc4)Oc4cc(ccc4O)C[C@H](C(=O)N[C@@H](C)C(=O)N[C@H](C)C(=O)N2C)N(C)C3=O)cc1`, the Potency was over 11.4 µM in experiment [1], over 46 µM in experiment [6] and over 9.22 µM in experiment [7]. Besides, the activity change, negative = inhibition in [2] was -121% (active); in experiment [4], -132% (active). For the same compound, the Potency entry in experiment [3], in experiment [8], in experiment [9] and in [11] was “inactive” in each case. Also, in [5], the activity, negative = inhibition is -104% (active).
On to `C=C[C@]1(C)C[C@H](OC(=O)CO)[C@]2(C)C3C(=O)CC[C@]3(CC[C@H]2C)[C@H](C)[C@H]1O` (some centres undefined), for which the figures for the Potency in experiment [1], in experiment [6] and in experiment [7] were over 11.4 µM, over 46 µM and over 9.22 µM, respectively. Further, the activity change, negative = inhibition in experiment [2] is -0.357%; in [3] it was -21% [at 2.29 µM]; in experiment [4], -4.75%. Moreover, in experiment [5], the activity, negative = inhibition was -4.08%. For the same compound, the Potency entry in experiment [8], in experiment [9] and in [11] was “inactive” each time.
As to `COCCn1c(=O)c(-c2cc(F)cc(F)c2)nc2cnc(OC)nc21`, the Potency is over 11.4 µM in experiment [1], 3.98 µM (active) in [3], over 9.22 µM in [6] and over 46 µM in experiment [7]. The figures for the activity change, negative = inhibition in experiment [2] and in experiment [4] were -11.6% and -5.01%, respectively. Moreover, the activity, negative = inhibition in experiment [5] is -2.4%. Moreover, the Potency entry in experiment [8], in experiment [9] and in experiment [11] was “inactive” each time.
Take `c1ccc2c(c1)-c1nc3ccccc3cc1[C@H]2N1CCOCC1`: the Potency in experiment [1] is over 11.4 µM; in experiment [3], 1.26 µM (active); in [6], over 46 µM; in [7], over 9.22 µM; in experiment [10], 2.51 µM (active). The activity change, negative = inhibition in experiment [2] is -6.79%; in [4], -6.28%. Also, the activity, negative = inhibition in [5] was 7.66%. Further, the Potency result in [8], in experiment [9] and in [11] was “inactive” in each case.
As to `Cc1ccc(Nc2nnc(-c3ccc4c(c3)OCO4)o2)c(C)c1`, the Potency in experiment [1] was over 11.4 µM; in experiment [3], 2.51 µM (active); in experiment [6] it was over 46 µM; in experiment [7] it was over 9.22 µM; in experiment [10] it was 3.16 µM (active). Further, the activity change, negative = inhibition in experiment [2] was -5.47%; in experiment [4], 1.57%. Moreover, the activity, negative = inhibition in [5] was -2.78%. Also, the Potency result in experiment [8], in experiment [9] and in experiment [11] was “inactive” each time.
For the compound `COc1ncc2nc(-c3cc(F)cc(F)c3)c(=O)n(C[C@H]3CCCO3)c2n1`, the Potency in [1] was over 11.4 µM; in experiment [3], 3.16 µM (active); in [6] it was over 9.22 µM; in [7] it was over 46 µM. For the same compound, the activity change, negative = inhibition is -0.553% in experiment [2] and -10.9% in experiment [4]. Further, in experiment [5], the activity, negative = inhibition is -4.03%. Further, the Potency result in experiment [8], in experiment [9] and in experiment [11] was “inactive” throughout.
For `O=c1oc2cc(N=Cc3ccc4c(c3)OCO4)ccc2c2ccccc12`, the Potency in experiment [1] was over 11.4 µM; in [3] it was 0.00794 µM (active); in [6], over 46 µM; in experiment [7], over 9.22 µM; in experiment [10] it was 3.98 µM (active). Also, the activity change, negative = inhibition in experiment [2] is 7.4%; in [4] it was 12.7%. In experiment [5], the activity, negative = inhibition was -1.72%. For the same compound, the Potency entry in experiment [8], in [9] and in experiment [11] was “inactive” in each case.
Take `COc1cc2c3cc1Oc1c(OC)c(OC)cc4c1[C@@H](Cc1ccc(O)c(c1)Oc1ccc(cc1)C[C@@H]3N(C)CC2)CN(C)C4`: the Potency in [1] was over 11.4 µM; in experiment [6], over 46 µM; in experiment [7], over 9.22 µM. Besides, the values for the activity change, negative = inhibition in experiment [2] and in [4] were -11.4% and -11.8%, respectively. In addition, the Potency entry in experiment [3], in experiment [8], in experiment [9] and in experiment [11] was “inactive” in each case. Also, the activity, negative = inhibition in experiment [5] was -1.76%.
With `C[C@@H]1Oc2ccc(C(=O)C[C@@H](C(=O)O)c3ccc4c(c3)OCO4)cc2O1`, the Potency in [1] was over 11.4 µM; in [3] it was 0.794 µM (active); in [6], over 46 µM; in [7], over 9.22 µM. Further, the activity change, negative = inhibition is 1.87% in experiment [2] and -10.8% in experiment [4]. In addition, the activity, negative = inhibition in experiment [5] was -5.57%. In addition, the Potency result in [8], in experiment [9] and in experiment [11] was “inactive” in each case.
For the compound `CC(C)c1ccccc1S(=O)c1ccccc1C(C)(C)O` (centres undefined), the Potency in experiment [1] is over 11.4 µM; in [6], over 46 µM; in experiment [7], over 9.22 µM. Also, the activity change, negative = inhibition in experiment [2] is -11.8%; in [3] it was -10.7% [at 2.29 µM]; in experiment [4], 20.3%. Further, in experiment [5], the activity, negative = inhibition was 2.89%. In addition, the Potency result in [8], in [9] and in experiment [11] was “inactive” throughout.
As for `CN[C@@H](c1ccncc1)[C@@H](NC)c1ccncc1`, the figures for the Potency in experiment [1], in experiment [6] and in experiment [7] were over 11.4 µM, over 46 µM and over 9.22 µM, respectively. Moreover, the values for the activity change, negative = inhibition in [2] and in experiment [4] were 11.4% and -1.07%, respectively. Moreover, the Potency entry in experiment [3], in experiment [8], in experiment [9] and in experiment [11] was “inactive” in each case. Also, in experiment [5], the activity, negative = inhibition is -0.841%.
